Compound activity: PubChem BioAssay, Sanford-Burnham Center for Chemical Genomics
CYP2C9 inh = blockers of cytochrome P450 2C9 activity – biochemical, luminescence, ADME assay, primary screen; inhibition, % at 5 µM; CYP2C9 Supersomes, luciferin-H conversion; AID 777, 2007; 96,000 compounds, 20% hits;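 active means blocking of liver enzyme CYP2C9 beyond about 50% at 5 µM, limit read from the data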
Target sequence (P11712 whole entry, looked up): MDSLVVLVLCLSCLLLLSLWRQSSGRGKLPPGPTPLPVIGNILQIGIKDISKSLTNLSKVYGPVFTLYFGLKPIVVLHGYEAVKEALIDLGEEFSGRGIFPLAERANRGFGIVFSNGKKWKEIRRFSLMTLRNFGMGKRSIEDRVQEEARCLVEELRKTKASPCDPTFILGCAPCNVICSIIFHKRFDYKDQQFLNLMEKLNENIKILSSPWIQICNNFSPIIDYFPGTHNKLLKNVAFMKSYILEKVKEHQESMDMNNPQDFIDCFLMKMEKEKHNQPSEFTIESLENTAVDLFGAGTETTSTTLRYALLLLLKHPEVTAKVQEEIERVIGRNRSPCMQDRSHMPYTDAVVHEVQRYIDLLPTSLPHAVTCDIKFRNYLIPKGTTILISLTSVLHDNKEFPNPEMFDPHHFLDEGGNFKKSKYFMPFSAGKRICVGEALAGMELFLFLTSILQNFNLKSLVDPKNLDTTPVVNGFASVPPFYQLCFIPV
CYP2C19 inhib = blockers of cytochrome P450 2C19 activity – biochemical, luminescence, ADME assay, primary screen; P33261; CYP2C19 Supersomes, luciferin-H EGE luminescence, 30 min; inhibition, % at 5 µM; 96,000 compounds, 21% hits; AID 778, 2007;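 active means CYP2C19 inhibition above a set limit at 5 µM in the primary screen, cut at about 50% in these data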;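 further: plate controls were negative control wells for no effect and 2.5 mM tranylcypromine positive control for full effect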
PLAP activator = PLAP enzyme activators, biochemical, luminescence, HTS; 96,000 compounds, 1.2% hits; activation fold at 20 µM; purified PLAP enzyme, luminescent substrate read-out; stronger effect = higher value; Alkaline phosphatase, placental type (Homo sapiens), P05187; in the data active means activation fold above about 2
CYP2C19 act = human CYP2C19 activators, primary screen, biochemical, luminescence | Cytochrome P450 2C19 (Homo sapiens), P33261 | 96,000 tested, under 10 active | recombinant CYP2C19, luciferin-H EGE luminescence; stronger effect = higher value; 0 = fully inhibited enzyme, 1 = untreated enzyme | activation factor at 5 µM | AID 1025, 2008;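 active means activation factor of at least 2 at 5 µM in the primary screen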;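 further: 0 = wells with 2.5 mM tranylcypromine and 1 = vehicle-only wells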
CYP2C9 activ = human CYP2C9 activators, primary screen, biochemical, luminescence; Cytochrome P450 2C9 (Homo sapiens), P11712; AID 1024, 2008; recombinant CYP2C9, luciferin-H conversion; stronger effect = higher value; factor 1 = untreated enzyme, 0 = blocked; 96,000 compounds, 1.4% hits; activation factor at 5 µM;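 active means activation factor of 2 or more for CYP2C9 at a 5 µM dose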;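 further: 0 = sulfaphenazole-blocked wells and 1 = vehicle-only wells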
Active calls of the source: *. In the library only some 31% were active in any assay of this set; here they are far more common.

SMILES	CYP2C9 inh	CYP2C19 inhib	PLAP activator	CYP2C19 act	CYP2C9 activ
COCCCn1[nH]c2c3c(ccc2c1=O)C(=O)c1ccccc1C3=O	64*	5	0.9	0.9	0.4
Cc1cc(=O)n2c(n1)OC(CO)C2 (stereo not drawn)	0	-4	0.9	1	1
CCOC(=O)c1ccccc1NC(=O)CN1C(=O)c2ccccc2S1(=O)=O	21	-2	1	1	0.8
CCOc1ccc(C2C(C#N)=C(N)Oc3cc(C)n(Cc4ccco4)c(=O)c32)cc1OC (stereo not drawn)	16	4	1	1	0.8
O=c1c2ccccc2nc(CSc2ncnc3nc[nH]c23)n1-c1cccc(C(F)(F)F)c1	6	-13	2.1*	1.1	0.9
COc1ccc(OC)c(NC(=O)CCN2CCN(c3ccccc3)CC2)c1	16	35	1.6	0.6	0.8
Cc1cccc(C(=O)OCC(=O)Nc2nccs2)c1	3	37	1	0.6	1
CN(C)c1ccc(C(=S)NCc2ccco2)cc1	37	88*	1	0.1	0.6
COC(=O)c1cc(OC)c(OC)cc1NC(=O)c1cc(-c2ccccc2)nc2ccccc12	5	-7	0.9	1.1	1
Cc1cc(C(=O)CSc2nnnn2C)c(C)n1-c1cccc(F)c1	45	95*	1.4	0.1	0.6
O=C(c1ccc(O)cc1)c1ccc(C(=O)c2ccc(O)cc2)cc1	69*	-5	1.5	1.1	0.3
Cc1onc(-c2ccccc2)c1C(=O)Nc1sc2c(c1C#N)CCC(C)C2 (stereo not drawn)	92*	21	1.2	0.8	0.1
CCC(=O)Nc1nnc(-c2ccco2)o1	-5	-8	0.9	1.1	1
Cc1cc(C)c2c(CN3CCN(CCO)CC3)cc(=O)oc2c1	6	26	1.1	0.7	0.9
COc1ccccc1-c1nnc(SCC(=O)Nc2nc(-c3ccccc3)cs2)n1C	98*	91*	1.8	0.1	0
C=CCc1cccc2cc(C(=O)N(C)C)c(=O)oc12	-204	18	1.4	0.8	3*
O=C(CCN1CCN(CC(=O)Nc2ccccc2F)CC1)Nc1ccccc1F	43	74*	1.6	0.3	0.6
c1ccc2sc(-c3ccc4c(c3)OCO4)nc2c1	2	9	0.8	0.9	1
CCCCCCc1nc2c(=O)[nH]c3ccccc3c2o1	2	8	0.9	0.9	1
COc1ccc(N(CC(O)CN2C(=O)NC(C)(C)C2=O)S(=O)(=O)c2ccc(C)cc2)cc1 (stereo not drawn)	66*	61*	1.5	0.4	0.3
CCOCCCNC(=S)N1C2CCC1CC(NC(=O)NC1CCCCC1)C2 (stereo not drawn)	-7	0	1	1	1.1
COc1ccc(CNC(=O)CSc2nnnn2Cc2ccccc2)cc1	73*	79*	0.7	0.2	0.3
CCCC(C)NS(=O)(=O)c1ccccc1 (stereo not drawn)	54*	86*	0.9	0.1	0.5
COc1ccccc1Nc1ncccc1C(=O)NCc1ccccc1	24	15	1.1	0.8	0.8
CC(/C=N/n1cnnc1)=C\c1ccccc1	13	94*	1.1	0.1	0.9
SMILES	CYP2C9 inh	CYP2C19 inhib	PLAP activator	CYP2C19 act	CYP2C9 activ
CCOC(=O)c1sc(NS(=O)(=O)c2cc(C)ccc2C)nc1C	94*	45	1.5	0.6	0.1
Cc1ccccc1NC(=O)C1CCCN1S(=O)(=O)c1cccc2cccnc12 (stereo not drawn)	96*	67*	1.4	0.3	0
Cc1ccc2c(CSc3nc4nc(C)cc(C)n4n3)cc(=O)oc2c1	18	47	1	0.5	0.8
O=S(=O)(c1cccc(C(F)(F)F)c1)N1CCC(O)(c2cccnc2)CC1	-8	88*	1.2	0.1	1.1
COc1cccc(C(=O)O/N=C(\N)c2ccncc2)c1	70*	82*	1	0.2	0.3
CC(C)NC(=O)c1ccc(CS(=O)(=O)c2ccc(Br)cc2)o1	46	13	1	0.9	0.5
COC(=O)C(C)NC(=O)C12CC3CC(CC(C3)C1)C2 (stereo not drawn)	-10	-3	1	1	1.1
O=C1Nc2cc(C(=O)N3CCN(Cc4ccccc4)CC3)ccc2SC1N1CCOCC1 (stereo not drawn)	22	12	1.4	0.9	0.8
Cc1noc(C)c1COc1cccc(C(=O)OCC(=O)N2CC(=O)Nc3ccccc32)c1	63*	59*	0.9	0.4	0.4
CCc1nnc(N/N=C/c2c(Cl)cccc2Cl)n1N	-11	63*	0.8	0.4	1.1
CC(C)(C)OC(=O)N1CCNc2ccccc2C1	-22	0	1	1	1.2
COc1ccccc1-n1cnc(N)c1C(=O)c1ccccc1	-42	36	1	0.6	1.4
COc1ccc(N2CCN(C(=O)c3ccc(S(=O)(=O)N4CCOCC4)cc3)CC2)cc1	1	0	1	1	1
Cc1cc2c(cc(C(=O)N3CCC(C(=O)N4CCCC4)CC3)n2Cc2c(F)cccc2Cl)o1	78*	96*	1.6	0	0.2
O=C(NC1CCCC1)c1ccc(S(=O)(=O)N2CCCC2)cc1	30	6	0.8	0.9	0.7
CCCC(=O)NC(=S)Nc1cccc(Cl)c1N1CCCCC1	93*	69*	0.4	0.3	0.1
Cc1ccc(C(C(=O)NC(C)(C)C)N(C(=O)c2csnn2)c2ccccc2F)o1 (stereo not drawn)	4	7	1	0.9	1
O=C(Nc1ccc(S(=O)(=O)Nc2nccs2)cc1)c1cc(-c2ccccc2Cl)nc2ccccc12	52*	18	1.4	0.8	0.5
CCn1ccnc1C(O)c1cccc(OC)c1 (stereo not drawn)	-10	52*	1	0.5	1.1
Cc1ccc(-n2nnnc2SC(C)C(=O)Nc2ccc(Cl)cn2)cc1 (stereo not drawn)	43	30	0.8	0.7	0.6
Cc1ccc(CSCC(=O)N2CCOCC2)cc1	-15	75*	0.9	0.3	1.2
CC(C)COC(=O)C1C2C=CC3(CN(C4CCCC4)C(=O)C13)O2 (stereo not drawn)	4	-4	1	1	1
O=C(O)c1ccc(OC2CSC2)cc1	8	2	1.2	1	0.9
CCCCN=C(C)c1c(O)c2ccccc2oc1=O	56*	85*	0.9	0.2	0.4
CCN(CC)c1ccc(NC(=O)CC2Oc3ccccc3NC2=O)c(C)c1 (stereo not drawn)	-28	6	1.1	0.9	1.3
